Test results from paper PMC4336329 (PLoS ONE, 2015).
The campaign covered roughly 310,000 compounds. About 14,000 (4.5%) showed an effect of 50% or more. The effect is printed as a negative number. The sample holds strong results, similar compounds and a random draw of the others, so the mix is not that of the screen.

What follows are compounds tested against human ether-à-go-go-related gene (hERG) potassium channel (human, UniProt Q12809) (assay: primary screen, population patch clamp on CHO cells stably expressing hERG; higher = less effect of the substance).
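Note: peak tail current of the secondary pulse compared with the same well before compound.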

Chain of human ether-à-go-go-related gene (hERG) potassium channel (Q12809 whole entry, looked up): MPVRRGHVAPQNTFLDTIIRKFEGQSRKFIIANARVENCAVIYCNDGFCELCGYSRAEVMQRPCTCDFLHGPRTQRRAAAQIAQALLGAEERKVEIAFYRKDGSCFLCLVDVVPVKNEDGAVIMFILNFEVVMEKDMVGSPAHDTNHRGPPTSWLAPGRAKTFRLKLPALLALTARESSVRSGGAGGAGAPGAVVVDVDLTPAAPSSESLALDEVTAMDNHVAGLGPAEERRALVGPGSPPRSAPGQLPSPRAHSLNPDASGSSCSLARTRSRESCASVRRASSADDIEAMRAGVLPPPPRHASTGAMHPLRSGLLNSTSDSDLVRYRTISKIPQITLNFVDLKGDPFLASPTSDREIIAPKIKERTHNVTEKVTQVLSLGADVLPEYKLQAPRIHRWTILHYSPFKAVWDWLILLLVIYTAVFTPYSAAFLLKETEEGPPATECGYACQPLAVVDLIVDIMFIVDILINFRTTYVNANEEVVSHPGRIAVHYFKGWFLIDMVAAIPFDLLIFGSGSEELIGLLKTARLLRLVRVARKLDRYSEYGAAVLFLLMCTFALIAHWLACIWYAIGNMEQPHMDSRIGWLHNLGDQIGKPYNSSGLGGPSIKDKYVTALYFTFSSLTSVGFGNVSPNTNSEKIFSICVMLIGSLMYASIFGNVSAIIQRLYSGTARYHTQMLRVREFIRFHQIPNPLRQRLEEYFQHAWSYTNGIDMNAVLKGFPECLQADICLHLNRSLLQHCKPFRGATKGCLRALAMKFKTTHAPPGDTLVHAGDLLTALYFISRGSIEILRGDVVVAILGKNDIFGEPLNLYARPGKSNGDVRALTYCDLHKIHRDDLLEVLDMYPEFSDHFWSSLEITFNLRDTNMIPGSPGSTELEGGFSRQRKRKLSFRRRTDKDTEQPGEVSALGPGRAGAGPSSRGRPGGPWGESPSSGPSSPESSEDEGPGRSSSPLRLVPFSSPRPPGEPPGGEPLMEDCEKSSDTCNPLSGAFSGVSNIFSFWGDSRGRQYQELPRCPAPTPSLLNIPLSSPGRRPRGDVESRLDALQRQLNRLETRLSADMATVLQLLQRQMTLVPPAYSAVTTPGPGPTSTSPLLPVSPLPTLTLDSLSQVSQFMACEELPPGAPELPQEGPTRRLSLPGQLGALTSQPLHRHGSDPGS

**Q.** For COc1cccc(OCCOc2ccc(/C=C3/SC(=S)NC3=O)cc2)c1, which “hERG current change (%, negative = inhibition) at 10uM” value is on record?
**A.** The value was 23%.

**Q.** How did the “hERG current change (%, negative = inhibition) at 10uM” value turn out when NC(=O)c1ccccc1NC(=O)/C=C/c1c(Cl)cccc1Cl was run?
**A.** Its value is -31.3%.

**Q.** With CCOc1ccc(C2C(C#N)=C(N)SC(N)=C2C#N)cc1OCC as the compound, how does the “hERG current change (%, negative = inhibition) at 10uM” value read?
**A.** The value was 13.5%.

**Q.** For Cc1cc(C)c(C#N)c(N2CCCC2)n1, which “hERG current change (%, negative = inhibition) at 10uM” value is on record?
**A.** Its value is 5.67%.

**Q.** Which “hERG current change (%, negative = inhibition) at 10uM” value does the source give for Cc1ccc(Nc2ncc3c(n2)CC(C)(C)CC3=O)cc1 here?
**A.** Its value is -10%.

**Q.** Cc1ccc(-c2cnc(SCC(=O)N3CCCc4ccccc43)n2C)cc1 was tested. Which “hERG current change (%, negative = inhibition) at 10uM” value did it give?
**A.** Its value is -50.8%.

**Q.** For O=C(C1CCCN1S(=O)(=O)c1cccc2nsnc12)N1CCCCCC1 (stereo not drawn), which “hERG current change (%, negative = inhibition) at 10uM” value is on record?
**A.** The value was 7.97%.

**Q.** Which “hERG current change (%, negative = inhibition) at 10uM” value does the source give for CCN(C1CCCCC1)S(=O)(=O)c1ccc(S(=O)(=O)NCc2ccncc2)cc1 here?
**A.** The value was -4.63%.

**Q.** O=C(NCC1CCN(Cc2cccc(Cl)c2)CC1)C1CCCN(c2ncnc3c2nc2n3CCCCC2)C1 (stereo not drawn) was tested. Which “hERG current change (%, negative = inhibition) at 10uM” value did it give?
**A.** The value was -44.5%.

**Q.** Cc1ccc(CN2CCN(/N=C/c3cc(Br)cc(Br)c3O)CC2)cc1 was tested. Which “hERG current change (%, negative = inhibition) at 10uM” value did it give?
**A.** Its value is 5.09%.

**Q.** CC(NC(=O)C1CCC1)c1ccc2c(c1)OCO2 (stereo not drawn) was tested. Which “hERG current change (%, negative = inhibition) at 10uM” value did it give?
**A.** Its value is -5.51%.

**Q.** CN1Cc2cccc3c2C(Cc2ccccc2S3)C1.O=C(O)/C=C\C(=O)O (stereo not drawn) was tested. Which “hERG current change (%, negative = inhibition) at 10uM” value did it give?
**A.** Its value is -36.6%.

**Q.** For COc1cc(C)cc2oc(=O)c(CC(=O)N3CCN(C(=O)C4COc5ccccc5O4)CC3)c(C)c12 (stereo not drawn), which “hERG current change (%, negative = inhibition) at 10uM” value is on record?
**A.** Its value is -53.9%.

**Q.** For O=C(NNC(=O)c1ccc([N+](=O)[O-])cc1)c1ccc(F)cc1, which “hERG current change (%, negative = inhibition) at 10uM” value is on record?
**A.** The value was 6.25%.

**Q.** CCC(C)(C(=O)NC1CCCCC1)N(Cc1ccco1)C(=O)c1cnccn1 (stereo not drawn) was tested. Which “hERG current change (%, negative = inhibition) at 10uM” value did it give?
**A.** The value was -11.3%.

**Q.** With CN1CCN(CCCNC(=O)Cn2ncc3c4ccccc4n(C)c3c2=O)CC1 as the compound, how does the “hERG current change (%, negative = inhibition) at 10uM” value read?
**A.** The value was 12%.

**Q.** Which “hERG current change (%, negative = inhibition) at 10uM” value does the source give for Cc1cccc(N(C(=O)CNC(=O)c2ccco2)C(C(=O)NCC2CCCO2)c2ccccc2)c1 (stereo not drawn) here?
**A.** The value was 9.57%.

**Q.** For COc1ccc(N2CCN(CCCNC(=O)CC3Oc4ccc(C)cc4NC3=O)CC2)cc1 (stereo not drawn), which “hERG current change (%, negative = inhibition) at 10uM” value is on record?
**A.** The value was -55.5%.

**Q.** For COc1ccc(OCc2nnc(SCC(=O)Nc3cccc(C(C)=O)c3)o2)cc1, which “hERG current change (%, negative = inhibition) at 10uM” value is on record?
**A.** The value was 4.32%.

**Q.** How did the “hERG current change (%, negative = inhibition) at 10uM” value turn out when CC(=O)c1cc(F)c(N2CCN(C(=O)Cc3ccccc3)CC2)cc1C was run?
**A.** Its value is -11.5%.

**Q.** CN1CCN(c2ccc(S(C)(=O)=O)cc2[N+](=O)[O-])CC1 was tested. Which “hERG current change (%, negative = inhibition) at 10uM” value did it give?
**A.** Its value is -2.78%.

**Q.** With N#C/C(=C\c1ccc(O)c(O)c1)C(=O)NCCCc1ccccc1 as the compound, how does the “hERG current change (%, negative = inhibition) at 10uM” value read?
**A.** The value was -1.59%.

**Q.** For O=C(Nc1ccccc1N1CCCCC1)c1cccc(Cl)c1, which “hERG current change (%, negative = inhibition) at 10uM” value is on record?
**A.** The value was 13.5%.

**Q.** For Cc1ccc(S(=O)(=O)N(C)C)cc1NC(=O)COC(=O)Cc1ccc(Br)cc1, which “hERG current change (%, negative = inhibition) at 10uM” value is on record?
**A.** The value was -56.7%.

**Q.** How did the “hERG current change (%, negative = inhibition) at 10uM” value turn out when O=C(CN1CCOCC1)Nc1cccc(C(F)(F)F)c1 was run?
**A.** The value was -3%.

**Q.** How did the “hERG current change (%, negative = inhibition) at 10uM” value turn out when COc1cccc(NC(=O)CN(C)C(=O)/C=C/c2cc(OC)ccc2OC)c1 was run?
**A.** Its value is -67.8%.

**Q.** With Cc1ccc(OCC(=O)Nc2ccccc2N2CCCC2)c(C)c1 as the compound, how does the “hERG current change (%, negative = inhibition) at 10uM” value read?
**A.** Its value is -3.14%.

**Q.** For Cc1ccc2nc3c(cc(C(=O)NCCc4ccccc4)c(=N)n3CC3CCCO3)c(=O)n2c1 (stereo not drawn), which “hERG current change (%, negative = inhibition) at 10uM” value is on record?
**A.** Its value is -76.9%.

**Q.** With Br.COc1ccc(-c2nc(NC3=NCCCCC3)sc2C)cc1 as the compound, how does the “hERG current change (%, negative = inhibition) at 10uM” value read?
**A.** Its value is -26.6%.

**Q.** With Cc1cccc(C(=O)N2CCC(c3nc4ccccc4s3)CC2)c1 as the compound, how does the “hERG current change (%, negative = inhibition) at 10uM” value read?
**A.** Its value is -33.7%.
